Assay in all cases: DAPPL (digital affinity profiling via proximity ligation, sequencing); 10 mM Tris-HCl pH 7.5, 50 mM NaCl, 1 mM DTT, 4% glycerol, room temperature, 30 min; GST-TFs on glutathione beads, 16-mer random dsDNA library, 0.1% formaldehyde crosslink after washing; high values mean tight binding
One assay addresses T1, FEV (Homo sapiens, UniProt Q99581 1-238).
T1 sequence: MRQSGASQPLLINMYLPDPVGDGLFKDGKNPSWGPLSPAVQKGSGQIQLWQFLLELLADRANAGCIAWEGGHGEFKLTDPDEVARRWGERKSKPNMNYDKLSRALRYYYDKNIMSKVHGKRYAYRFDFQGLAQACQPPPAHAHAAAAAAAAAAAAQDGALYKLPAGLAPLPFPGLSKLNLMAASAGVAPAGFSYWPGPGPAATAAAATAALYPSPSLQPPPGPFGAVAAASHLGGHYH
As to conditions: protein: recombinant; tags: N-terminal GST; dsDNA, one strand shown. The gist of the method: (§1)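 Each value of binding signal is a hexamer's read frequency for a factor divided by the same hexamer's frequency in the tag-only sample. Barcoded, bead-captured GST fusions of human transcription factors made in yeast were pooled with that sample and incubated with 200 nmole of a random double-stranded 16-mer DNA library in Tris/NaCl/DTT/glycerol buffer at room temperature for 30 min. Washing, 0.1% formaldehyde crosslinking, proximity ligation, PCR and Illumina NextSeq500 sequencing followed.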

The target in a further assay is ETV5 (Homo sapiens, UniProt P41161 1-510). As to conditions: protein: recombinant; tags: N-terminal GST; dsDNA, one strand shown. The gist of the method: as §1
Sequence of ETV5 (P41161 whole entry): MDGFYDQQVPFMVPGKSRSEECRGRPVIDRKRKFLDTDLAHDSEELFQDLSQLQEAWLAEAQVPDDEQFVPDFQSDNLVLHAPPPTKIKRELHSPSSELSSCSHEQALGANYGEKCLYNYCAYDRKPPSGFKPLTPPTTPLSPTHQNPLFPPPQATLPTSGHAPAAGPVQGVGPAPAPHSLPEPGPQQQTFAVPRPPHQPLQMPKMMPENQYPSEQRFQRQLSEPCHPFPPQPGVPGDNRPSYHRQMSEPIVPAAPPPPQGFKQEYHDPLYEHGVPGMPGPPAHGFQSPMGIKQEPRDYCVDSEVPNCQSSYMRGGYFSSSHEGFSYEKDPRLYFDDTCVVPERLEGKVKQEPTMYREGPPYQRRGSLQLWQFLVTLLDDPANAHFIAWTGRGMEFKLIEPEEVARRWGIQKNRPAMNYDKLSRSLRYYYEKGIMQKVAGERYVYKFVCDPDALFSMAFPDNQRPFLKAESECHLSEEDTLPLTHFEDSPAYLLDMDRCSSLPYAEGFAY
A further assay addresses HSF1 (Homo sapiens, UniProt Q00613 1-529). Particulars: protein: recombinant; tags: N-terminal GST; chain copies: 3; dsDNA, one strand shown. The gist of the method: as §1
The target in the next assay is T2, SPIC (Homo sapiens, UniProt Q8N5J4 1-248).
T2 sequence: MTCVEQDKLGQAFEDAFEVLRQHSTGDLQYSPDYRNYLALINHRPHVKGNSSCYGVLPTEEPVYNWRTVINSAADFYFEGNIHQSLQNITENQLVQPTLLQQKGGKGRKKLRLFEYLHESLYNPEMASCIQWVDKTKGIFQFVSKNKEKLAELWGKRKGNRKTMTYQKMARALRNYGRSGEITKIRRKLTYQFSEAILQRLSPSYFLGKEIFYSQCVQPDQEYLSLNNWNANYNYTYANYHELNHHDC
As to conditions: protein: recombinant; tags: N-terminal GST; dsDNA, one strand shown. The gist of the method:
as §1

The target of another assay is ELF4 (Homo sapiens, UniProt Q99607 1-663). As to conditions: protein: recombinant; tags: N-terminal GST; dsDNA, one strand shown. Summed up:
as §1

Another assay concerns the target T3, ELK4 (Homo sapiens, UniProt P28324-2 1-405).
T3 sequence: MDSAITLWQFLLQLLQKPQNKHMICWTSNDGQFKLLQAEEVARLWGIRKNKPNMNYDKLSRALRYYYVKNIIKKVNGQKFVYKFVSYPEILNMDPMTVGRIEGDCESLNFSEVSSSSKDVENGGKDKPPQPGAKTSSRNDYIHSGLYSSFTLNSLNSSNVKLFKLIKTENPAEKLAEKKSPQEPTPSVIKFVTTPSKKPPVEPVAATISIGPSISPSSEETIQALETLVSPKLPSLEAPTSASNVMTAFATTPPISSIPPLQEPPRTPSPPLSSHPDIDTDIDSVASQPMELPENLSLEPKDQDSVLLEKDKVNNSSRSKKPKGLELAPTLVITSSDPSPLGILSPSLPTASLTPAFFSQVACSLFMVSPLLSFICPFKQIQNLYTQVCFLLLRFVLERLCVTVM
Particulars: protein: recombinant; tags: N-terminal GST; dsDNA, one strand shown. The gist of the method: as §1

For a further assay, the target named is T4, ETV2 (Homo sapiens, UniProt O00321 1-342).
T4 sequence: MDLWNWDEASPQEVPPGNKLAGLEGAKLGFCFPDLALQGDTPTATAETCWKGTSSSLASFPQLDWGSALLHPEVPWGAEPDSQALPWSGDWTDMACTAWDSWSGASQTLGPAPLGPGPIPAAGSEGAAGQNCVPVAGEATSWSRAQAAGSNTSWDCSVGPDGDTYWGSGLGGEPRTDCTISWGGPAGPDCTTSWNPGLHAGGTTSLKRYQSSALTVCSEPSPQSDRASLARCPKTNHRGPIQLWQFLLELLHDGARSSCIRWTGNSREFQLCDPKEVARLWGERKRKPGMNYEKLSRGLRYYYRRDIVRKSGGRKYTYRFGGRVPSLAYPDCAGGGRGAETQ
Particulars: protein: recombinant; tags: N-terminal GST; dsDNA, one strand shown. The gist of the method: as §1

The target in a further assay is T5, ELF3 (Homo sapiens, UniProt P78545 1-371).
T5 sequence: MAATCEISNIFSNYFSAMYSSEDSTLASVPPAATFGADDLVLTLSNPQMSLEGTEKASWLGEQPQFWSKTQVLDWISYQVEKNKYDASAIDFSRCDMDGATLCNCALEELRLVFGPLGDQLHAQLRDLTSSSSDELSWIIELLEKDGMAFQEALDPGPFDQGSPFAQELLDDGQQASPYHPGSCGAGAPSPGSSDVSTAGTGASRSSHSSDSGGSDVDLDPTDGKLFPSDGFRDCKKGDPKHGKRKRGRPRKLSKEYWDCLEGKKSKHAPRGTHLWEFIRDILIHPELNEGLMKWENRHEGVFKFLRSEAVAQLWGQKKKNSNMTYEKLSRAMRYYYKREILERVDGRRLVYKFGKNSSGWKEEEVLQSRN
As to conditions: protein: recombinant; tags: N-terminal GST; dsDNA, one strand shown. The gist of the method:
as §1

Another assay has as its target CRX (Homo sapiens, UniProt O43186 1-299). As to conditions: protein: recombinant; tags: N-terminal GST; dsDNA, one strand shown. Summed up: as §1
For a further assay, the target named is ETV1 (Homo sapiens, UniProt P50549 1-477). As to conditions: protein: recombinant; tags: N-terminal GST; dsDNA, one strand shown. The gist of the method:
as §1

The target in a further assay is T6, ERF (Homo sapiens, UniProt P50548 1-548).
T6 sequence: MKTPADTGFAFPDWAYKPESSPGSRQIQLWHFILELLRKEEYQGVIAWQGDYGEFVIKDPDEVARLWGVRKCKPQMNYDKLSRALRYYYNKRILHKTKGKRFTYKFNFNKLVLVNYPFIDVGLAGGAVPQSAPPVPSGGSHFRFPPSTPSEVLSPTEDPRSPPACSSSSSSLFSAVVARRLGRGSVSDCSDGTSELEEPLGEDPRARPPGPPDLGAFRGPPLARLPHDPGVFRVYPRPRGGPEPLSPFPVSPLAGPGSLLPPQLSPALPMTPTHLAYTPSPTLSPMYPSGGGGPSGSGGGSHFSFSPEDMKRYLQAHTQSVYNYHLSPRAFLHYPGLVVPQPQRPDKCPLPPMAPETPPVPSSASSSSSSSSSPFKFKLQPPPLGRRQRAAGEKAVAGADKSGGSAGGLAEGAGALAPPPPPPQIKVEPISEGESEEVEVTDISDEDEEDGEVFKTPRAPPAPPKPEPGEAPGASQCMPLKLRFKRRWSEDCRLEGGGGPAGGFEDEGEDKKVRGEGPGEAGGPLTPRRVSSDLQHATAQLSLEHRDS
As to conditions: protein: recombinant; tags: N-terminal GST; dsDNA, one strand shown. The gist of the method:
as §1

The target of another assay is T7, ETV3L (Homo sapiens, UniProt Q6ZN32 1-361).
T7 sequence: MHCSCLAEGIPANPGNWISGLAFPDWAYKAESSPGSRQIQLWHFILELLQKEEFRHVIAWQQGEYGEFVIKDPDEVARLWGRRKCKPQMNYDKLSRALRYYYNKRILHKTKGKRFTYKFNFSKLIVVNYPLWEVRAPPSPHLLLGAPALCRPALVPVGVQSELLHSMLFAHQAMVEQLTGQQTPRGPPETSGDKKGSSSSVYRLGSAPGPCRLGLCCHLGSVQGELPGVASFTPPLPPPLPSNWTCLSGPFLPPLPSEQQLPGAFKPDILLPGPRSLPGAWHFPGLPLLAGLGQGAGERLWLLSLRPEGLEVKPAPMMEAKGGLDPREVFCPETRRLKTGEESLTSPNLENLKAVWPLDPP
As to conditions: protein: recombinant; tags: N-terminal GST; dsDNA, one strand shown. The gist of the method:
as §1

The next assay has as its target T8, ETS2 (Homo sapiens, UniProt P15036 1-469).
T8 sequence: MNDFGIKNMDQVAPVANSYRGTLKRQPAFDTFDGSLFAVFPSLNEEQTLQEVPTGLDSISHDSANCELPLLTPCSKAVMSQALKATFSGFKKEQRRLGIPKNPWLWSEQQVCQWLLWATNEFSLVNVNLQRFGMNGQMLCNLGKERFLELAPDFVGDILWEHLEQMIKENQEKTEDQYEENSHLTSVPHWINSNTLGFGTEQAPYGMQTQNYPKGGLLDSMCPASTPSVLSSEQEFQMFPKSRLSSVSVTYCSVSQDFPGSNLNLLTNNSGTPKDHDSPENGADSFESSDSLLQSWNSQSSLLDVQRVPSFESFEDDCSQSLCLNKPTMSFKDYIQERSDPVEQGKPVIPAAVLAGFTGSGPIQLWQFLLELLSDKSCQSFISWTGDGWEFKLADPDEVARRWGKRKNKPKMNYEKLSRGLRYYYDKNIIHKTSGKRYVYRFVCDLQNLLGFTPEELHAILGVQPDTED
Particulars: protein: recombinant; tags: N-terminal GST; dsDNA, one strand shown. The gist of the method: as §1

For another assay, the target named is T9, SPDEF (Homo sapiens, UniProt O95238 1-335).
T9 sequence: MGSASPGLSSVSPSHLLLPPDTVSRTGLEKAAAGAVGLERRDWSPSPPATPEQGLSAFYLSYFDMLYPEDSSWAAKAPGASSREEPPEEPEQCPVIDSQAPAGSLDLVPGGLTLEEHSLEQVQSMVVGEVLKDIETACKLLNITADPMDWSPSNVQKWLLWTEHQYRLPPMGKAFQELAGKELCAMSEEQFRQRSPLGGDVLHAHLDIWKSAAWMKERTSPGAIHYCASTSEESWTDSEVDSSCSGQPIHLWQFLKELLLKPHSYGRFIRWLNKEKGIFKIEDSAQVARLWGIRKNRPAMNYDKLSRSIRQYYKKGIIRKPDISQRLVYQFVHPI
Particulars: protein: recombinant; tags: N-terminal GST; dsDNA, one strand shown. Summed up: as §1

The target in the next assay is T10, ETV7 (Homo sapiens, UniProt Q9Y603 1-341).
T10 sequence: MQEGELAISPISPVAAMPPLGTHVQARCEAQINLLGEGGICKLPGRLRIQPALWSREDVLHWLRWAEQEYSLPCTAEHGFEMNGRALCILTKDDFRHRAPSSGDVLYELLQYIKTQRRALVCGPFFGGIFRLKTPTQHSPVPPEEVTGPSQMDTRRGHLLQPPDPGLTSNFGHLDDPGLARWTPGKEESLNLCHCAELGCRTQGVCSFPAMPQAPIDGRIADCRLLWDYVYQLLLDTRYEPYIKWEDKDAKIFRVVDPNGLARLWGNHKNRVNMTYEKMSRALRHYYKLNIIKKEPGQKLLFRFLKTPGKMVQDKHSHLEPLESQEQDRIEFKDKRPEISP
Particulars: protein: recombinant; tags: N-terminal GST; dsDNA, one strand shown. Summed up: as §1

The next assay deals with T11, ELF5 (Homo sapiens, UniProt Q9UKW6-2 1-255).
T11 sequence: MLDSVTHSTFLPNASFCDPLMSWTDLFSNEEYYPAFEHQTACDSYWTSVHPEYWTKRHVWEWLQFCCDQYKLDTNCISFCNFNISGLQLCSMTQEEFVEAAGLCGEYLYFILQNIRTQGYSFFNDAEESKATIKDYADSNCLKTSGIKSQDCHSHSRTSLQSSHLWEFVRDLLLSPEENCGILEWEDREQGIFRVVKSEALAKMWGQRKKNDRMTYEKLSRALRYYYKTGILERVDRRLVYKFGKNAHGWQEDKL
Particulars: protein: recombinant; tags: N-terminal GST; dsDNA, one strand shown. The gist of the method:
as §1

The target in another assay is T12, ETV3 (Homo sapiens, UniProt P41162-2 1-143).
T12 sequence: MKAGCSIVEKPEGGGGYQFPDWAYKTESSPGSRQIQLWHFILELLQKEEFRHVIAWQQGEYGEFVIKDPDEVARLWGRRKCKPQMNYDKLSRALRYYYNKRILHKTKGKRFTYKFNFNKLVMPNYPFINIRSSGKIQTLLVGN
Particulars: protein: recombinant; tags: N-terminal GST; dsDNA, one strand shown. Summed up: as §1

A further assay addresses ETV6 (Homo sapiens, UniProt P41212 1-452). As to conditions: protein: recombinant; tags: N-terminal GST; dsDNA, one strand shown. The gist of the method:
as §1

Sequence of HSF1 (Q00613 whole entry): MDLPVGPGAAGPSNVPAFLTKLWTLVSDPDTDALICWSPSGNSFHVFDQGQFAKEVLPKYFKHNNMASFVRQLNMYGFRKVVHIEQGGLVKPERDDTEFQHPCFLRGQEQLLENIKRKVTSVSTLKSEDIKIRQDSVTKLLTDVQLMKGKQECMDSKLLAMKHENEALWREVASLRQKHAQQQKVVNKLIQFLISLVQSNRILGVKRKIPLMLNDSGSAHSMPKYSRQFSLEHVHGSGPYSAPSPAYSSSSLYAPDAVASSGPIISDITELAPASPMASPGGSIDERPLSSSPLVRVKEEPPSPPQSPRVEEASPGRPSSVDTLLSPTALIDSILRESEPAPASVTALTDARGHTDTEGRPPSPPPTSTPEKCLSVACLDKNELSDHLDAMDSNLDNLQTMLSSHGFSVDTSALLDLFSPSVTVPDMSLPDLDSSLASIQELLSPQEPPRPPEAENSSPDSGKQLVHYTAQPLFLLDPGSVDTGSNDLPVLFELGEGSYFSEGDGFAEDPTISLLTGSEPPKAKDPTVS
Sequence of CRX (O43186 whole entry): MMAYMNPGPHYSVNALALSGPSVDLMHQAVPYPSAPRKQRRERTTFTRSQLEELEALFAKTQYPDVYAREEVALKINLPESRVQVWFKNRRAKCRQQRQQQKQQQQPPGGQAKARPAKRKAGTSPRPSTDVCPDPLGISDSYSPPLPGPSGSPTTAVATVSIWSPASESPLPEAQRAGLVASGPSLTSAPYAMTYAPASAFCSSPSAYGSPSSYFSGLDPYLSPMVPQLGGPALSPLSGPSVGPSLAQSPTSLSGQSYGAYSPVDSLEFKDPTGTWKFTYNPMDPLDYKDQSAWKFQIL
Sequence of ETV1 (P50549 whole entry): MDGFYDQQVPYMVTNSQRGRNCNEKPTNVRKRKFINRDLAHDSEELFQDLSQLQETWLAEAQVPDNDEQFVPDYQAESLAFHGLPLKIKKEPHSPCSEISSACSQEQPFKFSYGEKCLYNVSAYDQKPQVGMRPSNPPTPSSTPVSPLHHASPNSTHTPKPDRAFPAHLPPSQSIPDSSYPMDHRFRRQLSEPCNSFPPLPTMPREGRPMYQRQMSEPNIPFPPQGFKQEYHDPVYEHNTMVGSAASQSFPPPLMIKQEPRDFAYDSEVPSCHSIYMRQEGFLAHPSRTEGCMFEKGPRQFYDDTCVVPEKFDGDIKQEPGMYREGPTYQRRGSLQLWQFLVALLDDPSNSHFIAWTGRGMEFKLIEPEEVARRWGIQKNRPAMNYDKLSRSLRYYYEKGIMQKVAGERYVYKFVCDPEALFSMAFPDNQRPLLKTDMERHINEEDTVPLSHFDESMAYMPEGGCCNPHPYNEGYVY
Sequence of ETV6 (P41212 whole entry): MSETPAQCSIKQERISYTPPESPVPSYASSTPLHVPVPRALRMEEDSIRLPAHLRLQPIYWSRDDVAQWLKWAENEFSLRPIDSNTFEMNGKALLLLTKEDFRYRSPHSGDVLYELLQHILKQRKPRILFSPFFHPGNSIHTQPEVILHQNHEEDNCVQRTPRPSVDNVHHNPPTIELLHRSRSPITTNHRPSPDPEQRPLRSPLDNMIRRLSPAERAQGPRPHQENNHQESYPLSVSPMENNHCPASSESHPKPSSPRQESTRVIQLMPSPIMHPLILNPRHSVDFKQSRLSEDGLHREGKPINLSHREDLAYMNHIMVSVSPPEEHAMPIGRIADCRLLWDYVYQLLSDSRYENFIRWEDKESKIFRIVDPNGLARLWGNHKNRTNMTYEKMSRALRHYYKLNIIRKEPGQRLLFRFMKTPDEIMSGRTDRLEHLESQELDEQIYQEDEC
Sequence of ELF4 (Q99607 whole entry): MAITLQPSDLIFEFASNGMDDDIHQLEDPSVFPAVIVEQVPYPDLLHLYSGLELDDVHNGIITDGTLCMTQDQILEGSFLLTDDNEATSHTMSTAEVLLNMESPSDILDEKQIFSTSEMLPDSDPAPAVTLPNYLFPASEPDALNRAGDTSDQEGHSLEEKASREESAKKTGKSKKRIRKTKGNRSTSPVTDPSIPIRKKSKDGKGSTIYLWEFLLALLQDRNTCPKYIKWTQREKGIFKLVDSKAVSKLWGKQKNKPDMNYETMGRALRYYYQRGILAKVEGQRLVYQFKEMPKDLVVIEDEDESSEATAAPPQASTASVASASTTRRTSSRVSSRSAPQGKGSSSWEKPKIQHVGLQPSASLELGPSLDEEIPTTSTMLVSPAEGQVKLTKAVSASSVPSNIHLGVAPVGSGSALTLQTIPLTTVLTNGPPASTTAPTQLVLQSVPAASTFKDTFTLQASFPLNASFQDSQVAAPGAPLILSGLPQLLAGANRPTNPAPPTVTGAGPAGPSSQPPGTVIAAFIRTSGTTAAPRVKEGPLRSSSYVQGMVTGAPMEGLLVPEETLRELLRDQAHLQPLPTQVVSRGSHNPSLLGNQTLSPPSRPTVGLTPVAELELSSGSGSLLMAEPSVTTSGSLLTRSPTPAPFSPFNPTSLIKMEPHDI

Consider TTCGTA, for which the binding signal with FEV was 1.3 fold enrichment (6-mer frequency, TF over GST control); with ETV5, 1.42 fold enrichment (6-mer frequency, TF over GST control); with HSF1, 1.33 fold enrichment (6-mer frequency, TF over GST control); with SPIC, 1.42 fold enrichment (6-mer frequency, TF over GST control); with ELF4, 1.39 fold enrichment (6-mer frequency, TF over GST control); in the assay with ELK4 it was 1.21 fold enrichment (6-mer frequency, TF over GST control). Moreover, the binding signal with ETV2 was 1.37 fold enrichment (6-mer frequency, TF over GST control); in the assay with ELF3, 1.53 fold enrichment (6-mer frequency, TF over GST control); with CRX, 1.52 fold enrichment (6-mer frequency, TF over GST control); with ETV1, 1.25 fold enrichment (6-mer frequency, TF over GST control); with ERF, 1.39 fold enrichment (6-mer frequency, TF over GST control); in the assay with ETV3L, 1.35 fold enrichment (6-mer frequency, TF over GST control). In addition, the binding signal is 1.36 fold enrichment (6-mer frequency, TF over GST control) with ETS2; 1.21 fold enrichment (6-mer frequency, TF over GST control) in the assay with SPDEF; 1.4 fold enrichment (6-mer frequency, TF over GST control) with ETV7; 1.3 fold enrichment (6-mer frequency, TF over GST control) with ELF5; 1.44 fold enrichment (6-mer frequency, TF over GST control) in the assay with ETV3; 1.3 fold enrichment (6-mer frequency, TF over GST control) with ETV6.

(Values after PMC7862700, “An all-to-all approach to the identification of sequence-specific readers for epigenetic DNA modifications on cytosine”.)
